# In PubChem BioAssay (NCATS):
# Unmarked numbers belong to inactive results. Inconclusive results are not listed. A call without a number means that no potency is given here. Active and inactive are the calls of the source. Unless noted, calls follow the shape of the dose curve; as a rule, active = well fitted curve in the direction sought with a large enough effect; inconclusive = small, poorly fitted or top-dose-only effect, or another doubt; inactive = no such curve, though single readings can be large; an effect the other way counts as inactive or inconclusive.
# Assays:
# [1] = NFAT Signaling Pathway (AID 444; active = well fitted curve in either direction with a large enough effect, not every such curve was filed as active;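 also: carbachol stimulus at about its EC50 of 1 µM final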); details: Jurkat NFAT-bla M1, carbachol, beta-lactamase ratio, 5 h; at 17.2 µM (top of the series) unless noted
# Method in brief: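 Read-out: CCF4 FRET ratio (460 nm/530 nm) after 1 h RT dye loading, used for %activity and AC50 from titration series. Cells: Jurkat NFAT-β-lactamase/M1 line, treated with compound plus 1 uM carbachol for 5 h, 37 °C.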
# [2] = S16 Schwann cell PMP22 intronic element firefly luciferase assay (AID 624032); also: nearly all actives have a fitted effect of over 30% in size
# Method in brief: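 Luciferase reporter of PMP22 intronic-element expression in stably transfected S16 rat Schwann cells, read by ONE-Glo luminescence after 24 h compound exposure at 37 C. Activity scaled between DMSO (0%) and positive-control PTC124; concentration-effect curves quality-classified.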
# 7G8 = test: qHTS profiling for inhibitors of Plasmodium falciparum proliferation (AID 504749); also: nearly all actives have a fitted effect of over 60% in size; also: potency is read from the fitted curve at half-maximal effect; details: P. falciparum in erythrocytes, SYBR Green DNA, 72 h; series mostly up to 12.8 µM
# Method in brief: (§1)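 In a 72 h erythrocytic culture (37 C, humidified, 5% CO2) at 2.5% hematocrit and 0.3% starting parasitemia, compounds were tested; SYBR Green I in detergent lysis buffer stained parasite DNA overnight.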
# CP203 = test: as above; details: P. falciparum in erythrocytes, SYBR Green DNA, 72 h; series mostly up to 12.8 µM
# Method in brief: as §1
# CP215 = test: as above; details: P. falciparum in erythrocytes, SYBR Green DNA, 72 h; series mostly up to 12.8 µM
# Method in brief: as §1
# CP335 = test: as above; details: P. falciparum in erythrocytes, SYBR Green DNA, 72 h; series mostly up to 12.8 µM
# Method in brief: as §1
# DIV14 = test: as above; details: P. falciparum in erythrocytes, SYBR Green DNA, 72 h; series mostly up to 12.8 µM
# Method in brief: as §1
# ICS = test: as above; details: P. falciparum in erythrocytes, SYBR Green DNA, 72 h; series mostly up to 12.8 µM
# Method in brief: as §1
# TAB113 = test: as above; details: P. falciparum in erythrocytes, SYBR Green DNA, 72 h; series mostly up to 12.8 µM
# Method in brief: as §1
# W2 = test: as above; details: P. falciparum in erythrocytes, SYBR Green DNA, 72 h; series mostly up to 12.8 µM
# Method in brief: as §1
# [3] = molecular target: Glucocorticoid receptor (Homo sapiens) (UniProt P04150); test: GR-EFC Redistribution (AID 451; calls by dose curve; also: potency is read from the fitted curve at half-maximal effect); details: CHO-K1 GR-EFC translocation, beta-gal luminescence, 2 h
# Glucocorticoid receptor (Homo sapiens), sequence (P04150 whole entry, looked up, the tested form may be a part): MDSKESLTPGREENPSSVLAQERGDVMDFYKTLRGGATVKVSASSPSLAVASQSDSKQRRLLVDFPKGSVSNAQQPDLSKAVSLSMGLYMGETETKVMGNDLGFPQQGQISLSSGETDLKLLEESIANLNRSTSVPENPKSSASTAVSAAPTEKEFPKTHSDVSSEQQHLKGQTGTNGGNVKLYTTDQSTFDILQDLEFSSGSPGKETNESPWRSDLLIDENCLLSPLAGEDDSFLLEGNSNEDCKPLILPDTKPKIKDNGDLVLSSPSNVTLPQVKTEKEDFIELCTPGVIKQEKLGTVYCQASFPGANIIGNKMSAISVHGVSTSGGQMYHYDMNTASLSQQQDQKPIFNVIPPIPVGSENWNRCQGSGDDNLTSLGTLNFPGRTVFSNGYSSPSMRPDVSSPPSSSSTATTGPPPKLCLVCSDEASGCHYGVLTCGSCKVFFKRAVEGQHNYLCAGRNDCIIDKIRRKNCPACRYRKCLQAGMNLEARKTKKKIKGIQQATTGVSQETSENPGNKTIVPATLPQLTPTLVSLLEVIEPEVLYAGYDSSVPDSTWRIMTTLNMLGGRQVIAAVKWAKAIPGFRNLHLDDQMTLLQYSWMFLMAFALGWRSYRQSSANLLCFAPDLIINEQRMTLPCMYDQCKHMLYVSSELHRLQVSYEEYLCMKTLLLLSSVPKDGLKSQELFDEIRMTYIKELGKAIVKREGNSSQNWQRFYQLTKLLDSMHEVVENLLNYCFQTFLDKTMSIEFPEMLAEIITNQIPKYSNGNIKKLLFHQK
# Method in brief: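 Translocation of GR-ED fusion to nuclear EA restores b-gal, read by luminescence after 1 h room-temperature detection. Engineered CHO-K1 biosensor cells, 1,000/well, exposed 2 h at 37 C to titrations up to 46 uM final.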
# [4] = S16 Schwann cell PMP22 intronic element beta-lactamase assay (AID 624044; calls by dose curve; also: nearly all actives have a fitted effect of over 15% in size)
# Method in brief: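 Beta-lactamase reporter under a PMP22 intronic regulatory element in stable S16 rat Schwann cells; 24 h compound exposure. 460 nm blue signal normalized between DMSO (0%) and potassium clavulanate, with 535 nm FRET tracking viability; curves classed by r2 and response.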
# DFO2036 = test: qHTS profiling for inhibitors of Plasmodium falciparum proliferation (AID 504749); also: nearly all actives have a fitted effect of over 60% in size; also: potency is read from the fitted curve at half-maximal effect; details: P. falciparum in erythrocytes, SYBR Green DNA, 72 h; series mostly up to 12.8 µM
# Method in brief: as §1
# [5] = molecular target: Cytochrome P450 1A2 (Homo sapiens) (UniProt P05177); test: p450-cyp1a2 (AID 410; calls by dose curve; also: potency is read from the fitted curve at half-maximal effect)
# Cytochrome P450 1A2 (Homo sapiens), sequence (P05177 whole entry, looked up): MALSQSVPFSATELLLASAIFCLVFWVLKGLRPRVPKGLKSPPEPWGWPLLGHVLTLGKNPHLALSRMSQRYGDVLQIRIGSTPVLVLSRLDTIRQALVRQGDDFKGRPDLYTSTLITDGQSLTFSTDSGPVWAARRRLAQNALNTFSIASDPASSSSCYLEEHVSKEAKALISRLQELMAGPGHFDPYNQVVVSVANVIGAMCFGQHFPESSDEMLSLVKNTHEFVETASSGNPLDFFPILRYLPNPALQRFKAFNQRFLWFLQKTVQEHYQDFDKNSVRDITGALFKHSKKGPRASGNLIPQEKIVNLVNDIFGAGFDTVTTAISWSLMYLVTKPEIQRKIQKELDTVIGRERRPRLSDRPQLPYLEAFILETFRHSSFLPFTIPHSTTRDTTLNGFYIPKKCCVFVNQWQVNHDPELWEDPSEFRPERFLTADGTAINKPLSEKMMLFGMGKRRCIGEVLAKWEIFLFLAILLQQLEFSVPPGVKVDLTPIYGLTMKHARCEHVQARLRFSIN
# Method in brief: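 Read-out is luminescence from luciferin produced by CYP1A2 demethylation of Luciferin-ME (100uM, at Km). Detection reagent stopped the 60 min NADPH-dependent reaction; signals were normalized to 57 uM furafylline.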
# [6] = molecular target: Cytochrome P450 3A4 (Homo sapiens) (UniProt P08684); test: qHTS Assay for Activators of Cytochrome P450 3A4 (AID 885); also: nearly all actives have a fitted effect of over 65% in size
# Cytochrome P450 3A4 (Homo sapiens), sequence (P08684 whole entry, looked up): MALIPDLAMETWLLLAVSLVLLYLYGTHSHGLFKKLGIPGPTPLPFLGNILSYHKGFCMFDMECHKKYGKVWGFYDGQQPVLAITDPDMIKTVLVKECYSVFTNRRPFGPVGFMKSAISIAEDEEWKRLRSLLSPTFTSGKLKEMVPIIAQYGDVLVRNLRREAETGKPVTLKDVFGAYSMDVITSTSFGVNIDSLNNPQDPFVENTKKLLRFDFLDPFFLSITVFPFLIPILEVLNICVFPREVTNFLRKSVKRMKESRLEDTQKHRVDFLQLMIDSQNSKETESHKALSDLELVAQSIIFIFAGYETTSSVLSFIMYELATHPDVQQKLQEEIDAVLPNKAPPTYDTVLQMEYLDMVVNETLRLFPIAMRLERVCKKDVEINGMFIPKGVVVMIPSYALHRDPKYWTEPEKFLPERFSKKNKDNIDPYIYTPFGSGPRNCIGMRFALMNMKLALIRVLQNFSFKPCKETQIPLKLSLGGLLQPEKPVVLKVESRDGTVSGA
# Method in brief: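 Activators are scored by enhanced luminescence from CYP3A4 conversion of luciferin-PPXE (25uM, equal to KM) to luciferin, after 60 min at RT with an NADPH-regenerating system.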
# [7] = molecular target: Cytochrome P450 3A4 (Homo sapiens) (UniProt P08684); test: qHTS Assay for Inhibitors and Substrates of Cytochrome P450 3A4 (AID 884); also: nearly all actives have a fitted effect of over 50% in size; also: potency is read from the fitted curve at half-maximal effect
# Method in brief: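 Luminescent readout of luciferin produced by CYP3A4 (20 nM) dealkylation of Luciferin-PPXE, 25 uM (its KM). NADPH-driven reaction ran 60 min at RT after 10 min compound preincubation; data scaled to 57 uM ketoconazole as 100% inhibition.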
# [8] = molecular target: Cytochrome P450 2D6 (Homo sapiens) (UniProt P10635); test: qHTS Assay for Inhibitors and Substrates of Cytochrome P450 2D6 (AID 891); also: nearly all actives have a fitted effect of over 60% in size; also: potency is read from the fitted curve at half-maximal effect;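 as to activity change, negative = inhibition: luciferin methyl ether substrate demethylated by CYP2D6 with NADPH regeneration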
# Cytochrome P450 2D6 (Homo sapiens), sequence (P10635 whole entry, looked up): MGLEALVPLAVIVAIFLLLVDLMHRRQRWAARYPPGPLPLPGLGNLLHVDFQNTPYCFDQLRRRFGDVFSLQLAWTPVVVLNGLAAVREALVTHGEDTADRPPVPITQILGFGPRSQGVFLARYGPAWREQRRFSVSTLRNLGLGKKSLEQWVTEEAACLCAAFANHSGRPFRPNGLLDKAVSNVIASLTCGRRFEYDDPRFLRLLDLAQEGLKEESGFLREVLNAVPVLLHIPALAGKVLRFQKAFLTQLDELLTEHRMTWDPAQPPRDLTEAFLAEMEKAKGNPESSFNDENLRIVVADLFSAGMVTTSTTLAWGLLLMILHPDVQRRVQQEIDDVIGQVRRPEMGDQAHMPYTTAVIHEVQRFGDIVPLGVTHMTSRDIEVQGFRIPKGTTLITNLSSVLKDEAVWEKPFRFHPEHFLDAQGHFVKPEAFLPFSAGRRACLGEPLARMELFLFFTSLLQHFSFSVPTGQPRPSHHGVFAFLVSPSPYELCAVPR
# Method in brief: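 Luminescent read-out of luciferin formed by 5 nM human CYP2D6 demethylating 30 uM Luciferin-ME EGE (Km level) over 60 min at room temperature after NADPH regeneration addition. Data normalized to full inhibition by 1.43 uM quinidine.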
# [9] = molecular target: Cytochrome P450 2C19 (Homo sapiens) (UniProt P33261); test: qHTS Assay for Inhibitors and Substrates of Cytochrome P450 2C19 (AID 899); also: nearly all actives have a fitted effect of over 60% in size; also: potency is read from the fitted curve at half-maximal effect
# Cytochrome P450 2C19 (Homo sapiens), sequence (P33261 whole entry, looked up): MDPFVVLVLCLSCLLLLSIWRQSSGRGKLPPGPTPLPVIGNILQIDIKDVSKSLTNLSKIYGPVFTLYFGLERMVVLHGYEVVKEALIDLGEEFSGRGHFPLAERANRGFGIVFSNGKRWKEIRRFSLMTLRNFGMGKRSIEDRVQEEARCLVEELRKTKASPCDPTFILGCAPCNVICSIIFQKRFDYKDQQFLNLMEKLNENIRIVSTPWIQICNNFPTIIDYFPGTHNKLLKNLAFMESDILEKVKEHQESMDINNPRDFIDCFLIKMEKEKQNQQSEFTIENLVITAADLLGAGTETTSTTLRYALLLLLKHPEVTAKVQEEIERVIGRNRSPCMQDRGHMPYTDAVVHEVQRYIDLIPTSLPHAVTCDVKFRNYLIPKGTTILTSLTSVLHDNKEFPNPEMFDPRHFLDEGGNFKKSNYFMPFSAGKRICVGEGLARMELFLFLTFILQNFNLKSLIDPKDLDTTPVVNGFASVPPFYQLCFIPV
# Method in brief: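 Reactions contain 5nM enzyme, 10uM Luciferin-H EGE (KM) and 50mM KPO4; compound preincubates 10 min at 37C, NADPH regeneration starts turnover for 60 min. Luminescence after detection reagent gives activity.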
# [10] = Confirmation and Secondary Assay for Modulators of Hemoglobin Beta Chain Splicing at IVS2 654 locus (AID 910);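 also: HeLa cells stably carrying EGFP split by mutant beta-globin IVS2-654 intron; per-well total GFP intensity by laser scanning cytometry after 2-day treatment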
# Method in brief: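 Readout: per-well total peak green fluorescence (488 nm ex, 500–520 nm em) from objects 5–250 µm, reflecting correct splicing of an EGFP-654 reporter. Compounds were applied for 2 days at 37 °C to overnight-plated HeLa EGFP-654 cells; controls were DMSO and 500 nM IVS2-654 PNA.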
# [11] = Confirmation and Secondary Assay for Modulators of Hemoglobin Beta Chain Splicing at IVS2 705 locus (AID 930);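 also: HeLa cells stably expressing the EGFP-705 splicing reporter; GFP fluorescence per well restored by corrected splicing of the IVS2-705 intron in EGFP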
# Method in brief: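 First, HeLa EGFP-705 cells are seeded at 500/well in Optimem with 2% FCS and left overnight. Next, compound or DMSO is added for 2 days. Finally wells are laser-scanned and total peak GFP intensity scored.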
structure (smiles),measurement,setting,value
CC(C)(C)NC[C@H](O)COc1cccc2c1C[C@@H](O)[C@@H](O)C2,"activity change, negative = inhibition",[1],-3.7%
same,Potency,[2],inactive
same,Potency,7G8,inactive
same,Potency,CP203,inactive
same,Potency,CP215,inactive
same,Potency,CP335,inactive
same,Potency,DIV14,inactive
same,Potency,ICS,inactive
same,Potency,TAB113,inactive
same,Potency,W2,inactive
COC(=O)[C@@H]1[C@@H]2C[C@H]3c4[nH]c5cc(OC)ccc5c4CCN3C[C@@H]2C[C@H](OC(=O)/C=C\c2cc(OC)c(OC)c(OC)c2)[C@H]1OC,"activity change, negative = inhibition",[1],0.402%
same,Potency,[3],> 20.6 µM
same,Potency,[4],inactive
same,Potency,7G8,3.16 µM (active)
same,Potency,DIV14,5.73 µM (active)
same,Potency,ICS,4.47 µM (active)
same,Potency,W2,1.81 µM (active)
COc1cc(N[C@@H](C)CCCN)c2ncccc2c1,Potency,[4],inactive
same,Potency,7G8,0.316 µM (active)
same,Potency,CP203,3.61 µM (active)
same,Potency,CP215,3.61 µM (active)
same,Potency,CP335,4.05 µM (active)
same,Potency,DFO2036,3.55 µM (active)
same,Potency,DIV14,0.572 µM (active)
same,Potency,ICS,0.708 µM (active)
same,Potency,TAB113,1.41 µM (active)
same,Potency,W2,2.03 µM (active)
CC[C@H](C(=O)[C@H](C)[C@H](O)[C@H](C)CCc1ccc(C)c(O)c1C(=O)O)[C@H]1O[C@](CC)([C@@H]2CC[C@@](O)(CC)[C@H](C)O2)C[C@H]1C,Potency,[5],inactive
same,Potency,[3],> 20.6 µM
same,Potency,[6],inactive
Cc1cc2ccc(=O)oc2cc1OC[C@@H](O)C(C)(C)O,Potency,[5],39.8 µM (active)
same,Potency,[3],> 46 µM
same,Potency,[7],inactive
same,Potency,[8],inactive
same,Potency,[9],inactive
CO[C@@H]1CC[C@@]2(C)[C@@H](CC[C@@]3(C)[C@H]2CC=C2[C@H]4CC(C)(C)[C@H](O)[C@@H](OC(C)=O)[C@]4(CO)[C@H](O)C[C@]23C)[C@@]1(C)CO (tested in a mixture with another compound),Potency,[5],inactive
C[C@H](NCCC(c1ccccc1)c1ccccc1)c1ccccc1,Potency,[3],> 20.6 µM
same,Potency,[6],inactive
same,Potency,[8],0.158 µM (active)
same,Potency,[9],5.01 µM (active)
CN1[C@H](CC(=O)c2ccccc2)CCC[C@H]1C[C@@H](O)c1ccccc1,Potency,[5],31.6 µM (active)
same,Potency,[7],inactive
same,Potency,[9],inactive
CC(C)(C)NC(=O)[C@@H]1CC[C@@H]2[C@@H]3CC[C@@H]4NC(=O)C=C[C@@]4(C)[C@H]3CC[C@]21C,"activity change, negative = inhibition",[1],3.14%
same,Potency,[3],> 20.6 µM
same,Potency,[4],inactive
same,Potency,CP203,inactive
same,Potency,CP215,inactive
same,Potency,CP335,inactive
same,Potency,DFO2036,inactive
same,Potency,DIV14,inactive
same,Potency,ICS,inactive
same,Potency,TAB113,inactive
same,Potency,W2,inactive
COC(=O)[C@@H]1[C@@H]2C[C@H]3c4[nH]c5cc(OC)ccc5c4CCN3C[C@@H]2C[C@H](OC(=O)c2cc(OC)c(OC)c(OC)c2)[C@H]1OC,"activity change, negative = inhibition",[1],-10.5%
same,Potency,[3],> 20.6 µM
same,Potency,[6],inactive
C[N+]1(C)CC[C@@H](OC(=O)[C@@](O)(c2ccccc2)C2CCCC2)C1,"activity change, negative = inhibition",[1],-43.8% (active)
c1ccc2c(c1)CCC[C@@H]2C1=NCCN1,"activity change, negative = inhibition",[1],4.55%
same,Potency,[2],inactive
same,Potency,7G8,inactive
same,Potency,CP203,inactive
same,Potency,CP215,inactive
same,Potency,CP335,inactive
same,Potency,DFO2036,inactive
same,Potency,DIV14,inactive
same,Potency,ICS,inactive
same,Potency,TAB113,inactive
same,Potency,W2,inactive
NCCC(=O)N[C@@H](Cc1cnc[nH]1)C(=O)O,Potency,[5],inactive
same,Potency,[7],inactive
same,Potency,[8],inactive
same,Potency,[9],inactive
N[C@H](Cc1cc(I)c(Oc2cc(I)c(O)c(I)c2)c(I)c1)C(=O)O,"activity change, negative = inhibition",[1],-8.92%
CC[C@]1(c2ccccc2)NC(=O)N(C)C1=O,"activity change, negative = inhibition",[1],-14.9%
C[C@@]12CCC(=O)C[C@@H]1CC(=O)[C@H]1[C@H]3CCC[C@]3(C)C(=O)C[C@@H]12 (tested in a mixture with another compound),"activity change, negative = inhibition",[1],-7.43%
same,Potency,[3],> 20.6 µM
CC1(C)S[C@@H]2[C@H](NC(=O)[C@@H](N)c3ccccc3)C(=O)N2[C@H]1C(=O)O[C@H]1OC(=O)c2ccccc21,Potency,[5],inactive
same,Potency,[7],1.58 µM (active)
same,Potency,[6],inactive
same,Potency,[2],inactive
same,Potency,[4],inactive
same,Potency,7G8,inactive
same,Potency,CP203,inactive
same,Potency,CP215,inactive
same,Potency,CP335,inactive
same,Potency,DFO2036,inactive
same,Potency,DIV14,inactive
same,Potency,ICS,inactive
same,Potency,TAB113,inactive
same,Potency,W2,inactive
CC(C)n1c(/C=C\[C@@H](O)C[C@@H](O)CC(=O)O)c(-c2ccc(F)cc2)c2ccccc21,"activity change, negative = inhibition",[1],6.57%
same,Potency,[3],> 20.6 µM
COc1cc2ccc(=O)oc2c(O)c1O,Potency,[5],12.6 µM (active)
same,Potency,[7],inactive
same,Potency,[8],inactive
same,Potency,[10],inactive
same,Potency,[11],inactive
CC(C)(C)NC(=O)[C@@H]1C[C@H]2CCCC[C@@H]2CN1C[C@H](O)[C@H](Cc1ccccc1)NC(=O)[C@@H](CC(N)=O)NC(=O)c1ccc2ccccc2n1,"activity change, negative = inhibition",[1],-14.7%
same,Potency,[3],> 20.6 µM
C[N+]1(C)CCC[C@H]1C(=O)[O-],"activity change, negative = inhibition",[1],-2.21%
CO[C@@H]1C=CO[C@]2(C)Oc3c(C)c(O)c4c(O)c(c(C=NN5CCN(C)CC5)c(O)c4c3C2=O)NC(=O)C(C)=CC=C[C@H](C)[C@H](O)[C@H](C)[C@H](O)[C@H](C)[C@H](OC(C)=O)[C@H]1C,"activity change, negative = inhibition",[1],-8.69%
CCC(C)(C)C(=O)O[C@@H]1C[C@H](C)C=C2C=C[C@H](C)[C@@H](CC[C@H]3C[C@@H](O)CC(=O)O3)[C@H]21,"activity change, negative = inhibition",[1],7.6%
same,Potency,[2],inactive
same,Potency,[4],inactive
same,Potency,CP203,inactive
same,Potency,CP215,inactive
same,Potency,DIV14,inactive
COc1ccccc1OC[C@H](O)CO,"activity change, negative = inhibition",[1],-3.75%
same,Potency,[2],inactive
same,Potency,[4],inactive
same,Potency,7G8,inactive
same,Potency,CP203,inactive
same,Potency,CP215,inactive
same,Potency,CP335,inactive
same,Potency,DFO2036,inactive
same,Potency,DIV14,inactive
same,Potency,ICS,inactive
same,Potency,TAB113,inactive
same,Potency,W2,inactive
N[C@H](Cc1cc(I)c(Oc2ccc(O)c(I)c2)c(I)c1)C(=O)O,"activity change, negative = inhibition",[1],-4.32%
